# Pf growth 96h: P. falciparum growth inhibition at 96 hours; Potency, µM (doses to about 28.7 µM), inactives show at the highest dose activity change, negative = inhibition, most hits filed as inhibitors; P. falciparum luciferase reporter growth, 96 h; 320,000 tested, 6.9% active; note: potency is the fitted concentration of half-maximal effect; % is set by controls: 0 for no effect and ±100 for the full control effect
#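 Infected RBCs, 2% Hct / 0.05% parasitemia final; luciferase-reporter P. falciparum; cpd 96 h, 37 C, 5% CO2; luciferase detection reagent; luminescence.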
# CHX counter: affects cycloheximide protein synthesis inhibition readout, counter-screen; max response, %; AID 2314; 300,000 tested, 12% active; cell reporter, cycloheximide protein synthesis inhibition counterscreen; in the data active = max response mostly above about 13%, no sharp cut-off; inactive = mostly below about 14%; note: read at 38.3 µM for the half of the compounds with a filed dose; 0% is about no effect
# HCV inh: blocks hepatitis C virus; Huh7.5.1 HCVcc-Cre infection, luciferase reporter, 44 h; Potency, µM (series often up to 41.8 µM), without a hit: at the highest dose activity change, negative = inhibition, usual class: inhibitors; 340,000 tested, 3.4% active; AID 651820; note: potency is the fitted concentration of half-maximal effect; % is set by controls: 0 for no effect and ±100 for the full control effect
#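 HCVcc-Cre virus at an moi near 0.5 was added right after compound to cells cultured 4 h from seeding (1,000 cells/well). Luciferase activity was determined 44 h later, 15 min after substrate addition at RT.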
# Pf growth 48h: P. falciparum growth inhibition at 48 hours (one generation); P. falciparum luciferase growth in erythrocytes, 48 h; Potency, µM (series often up to 28.7 µM), for inactives: at the top dose activity change, negative = inhibition, most hits filed as inhibitors; 310,000 tested, 5.9% active; AID 504832; note: potency is the fitted concentration of half-maximal effect; % is set by controls: 0 for no effect and ±100 for the full control effect
#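 Firefly luciferase activity from engineered P. falciparum reports growth; inhibitors lower the luminescent signal. Cultures contained 2% hematocrit erythrocytes at 0.1% final parasitemia.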
# Shiga inhibitor: Shiga toxin inhibition; AID 2315; Vero cells, Shiga toxin protein synthesis inhibition reporter; 290,000 tested, 9.2% active; inhibition, % at 38.7 µM; in the data active = inhibition mostly above about 28%, no sharp cut-off; inactive = mostly below about 43%; note: 0% is about no effect
# HCMV antiviral: inhibitors of human cytomegalovirus; activity change, negative = inhibition, % at 57.5 µM; AID 1259415; HFF cells, HCMV-luciferase reporter, 72 h; active compounds read low; 410,000 tested, 4.5% active; in the data active = activity change below about -60%; inconclusive = no clear call, values can overlap the other calls; inactive = above about -39%; note: % is set by controls: 0 for no effect and ±100 for the full control effect
#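 Cell-based, HFFs, 1000 cells/well, 16 h 37C; cpds in DMSO + HCMV-luc, MOI 1 PFU/cell; 72 h 37C; OneGlo luminescence after 5 min RT; norm. to buffer vs Salinomycin 10uM.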
# Numbers without * were called inactive; ? = inconclusive; · = no result given. The list is not random: actives were taken first. Their share in the collection is about 21%. Unless noted, calls come from the whole dose curve; as a rule, active = well fitted inhibition curve with a large enough effect; inconclusive = small, poorly fitted or top-dose-only effect, or another doubt; inactive = no such curve, though single readings can be large or run the other way.
SMILES,Pf growth 96h,CHX counter,HCV inh,Pf growth 48h,Shiga inhibitor,HCMV antiviral
Nc1nonc1C(=O)NCCNS(=O)(=O)c1ccc(F)cc1,2.94µM*,-2.1,3.8%,14.7%,-12.0,28.8
FC(F)Oc1ccc(-c2c[n+]3c(n2-c2ccccc2)CCCCC3)cc1,?,-1.2,5.1%,?,12.5,?
Cc1nc(N/N=C/c2ccc(Br)cc2)cc(N2CCOCC2)n1,?,1.9,?,?,-2.1,-2.0
CCn1c2ccccc2c2cc(NC(=O)COC(=O)Cc3cn4ccsc4n3)ccc21,?,-3.4,5.62µM*,16.1%,46.4,16.4
CNC(=O)COc1coc(CN2CCN(Cc3ccccc3)CC2)cc1=O,-4.2%,-2.6,21.3%,15.5%,-8.0,3.2
Cc1ccc(OCC(=O)N2N=C(c3cccnc3)CC2(O)C(F)(F)F)cc1C (configuration not stated),9.28µM*,-3.0,-3.6%,?,-9.0,19.0
CCCCNC(=O)c1cc2cc(OC)ccc2[nH]1,25.2%,13.8*,-14.9%,28.9%,22.7,-12.5
COc1cccc(C(=O)N=c2sc3c(C)ccc(OC)c3n2C)c1,89.3%,44.6*,?,300.4%,48.5*,57.7
O=S(=O)(c1ccc(Br)cc1)n1c(Cc2ccccc2)nc2ccccc21,?,-3.4,18.1%,-7.1%,-8.9,?
Cc1cc(C)c(NC(=O)C2CCN(C(=O)N3CC(C)Oc4ccc(Cl)cc43)CC2)c(C)c1 (configuration not stated),·,·,·,·,·,-18.9
Cc1cc(OCc2cc(C(=O)N(C)CCOc3ccccc3)no2)cc(C)c1Cl,-15.5%,-1.8,?,8.4%,-4.9,-3.4
COc1ccc(CNS(=O)(=O)c2ccccc2Br)c(OC)c1,·,·,·,·,·,11.8

# From PubChem BioAssay
